# The supplement of paper PMC7765376
# Structures can show the parent of a compound that is named as a salt. The full ranking holds about 1,500 compounds; the median of “Excess HSA synergy score (sum over dose matrix of excess over highest single agent)” is about 43, and the lowest 2% start at about -900. This excerpt belongs to a sample that is enriched for the lowest values.
# Tested on: PEO-1
# Assay: Excess HSA synergy score (sum over dose matrix of excess over highest single agent) (score (summed % response)); higher = less synergy / more antagonism (negative = synergy)
# Settings: 72 h, read-out: viability/apoptosis luminescence (CellTiter-Glo or Caspase3-Glo / not stated per table)
# [1] = matrix design: 6x6, 5-fold dilutions (primary screen)
SMILES,Excess HSA synergy score [1],"Excess HSA synergy score (matrix design: 10x10, 9-step dilutions (confirmatory))"
NC(=O)Nc1cc(-c2cccc(F)c2)sc1C(=O)N[C@H]1CCCNC1 + CC[C@H](NC(=O)[C@H](C)NC)C(=O)N1C[C@@H](O)C[C@H]1Cc1c(-c2[nH]c3cc(F)ccc3c2C[C@@H]2C[C@H](O)CN2C(=O)[C@H](CC)NC(=O)[C@H](C)NC)[nH]c2cc(F)ccc12 [Birinapant],119,
COc1cc([C@@H]2c3cc4c(cc3[C@@H](O[C@@H]3O[C@@H]5CO[C@@H](c6cccs6)O[C@H]5[C@H](O)[C@H]3O)[C@H]3COC(=O)[C@H]23)OCO4)cc(OC)c1O [Teniposide] + CC[C@H](NC(=O)[C@H](C)NC)C(=O)N1C[C@@H](O)C[C@H]1Cc1c(-c2[nH]c3cc(F)ccc3c2C[C@@H]2C[C@H](O)CN2C(=O)[C@H](CC)NC(=O)[C@H](C)NC)[nH]c2cc(F)ccc12 [Birinapant],-151,-1360
Nc1cccc(-c2cc3c(Oc4cccc(O)c4)ncnc3[nH]2)c1 + CC[C@H](NC(=O)[C@H](C)NC)C(=O)N1C[C@@H](O)C[C@H]1Cc1c(-c2[nH]c3cc(F)ccc3c2C[C@@H]2C[C@H](O)CN2C(=O)[C@H](CC)NC(=O)[C@H](C)NC)[nH]c2cc(F)ccc12 [Birinapant],63.5,
CC(C)(C)[C@H](NC(=O)c1ccc(N)c(Cl)c1)C(=O)N1CCC[C@H]1C(=O)N[C@H](C#N)CC(=O)O + CC[C@H](NC(=O)[C@H](C)NC)C(=O)N1C[C@@H](O)C[C@H]1Cc1c(-c2[nH]c3cc(F)ccc3c2C[C@@H]2C[C@H](O)CN2C(=O)[C@H](CC)NC(=O)[C@H](C)NC)[nH]c2cc(F)ccc12 [Birinapant],307,
C[C@@]12C[C@@]3(O)O[C@@H](O1)[C@]1(COC(=O)c4ccccc4)[C@H]3C[C@@]12O[C@@H]1O[C@H](CO)[C@@H](O)[C@H](O)[C@H]1O [Paeoniflorin] + CC[C@H](NC(=O)[C@H](C)NC)C(=O)N1C[C@@H](O)C[C@H]1Cc1c(-c2[nH]c3cc(F)ccc3c2C[C@@H]2C[C@H](O)CN2C(=O)[C@H](CC)NC(=O)[C@H](C)NC)[nH]c2cc(F)ccc12 [Birinapant],211,
COc1cc([C@@H]2c3cc4c(cc3[C@@H](O[C@@H]3O[C@@H]5CO[C@@H](C)O[C@H]5[C@H](O)[C@H]3O)[C@H]3COC(=O)[C@H]23)OCO4)cc(OC)c1O [Etoposide] + CC[C@H](NC(=O)[C@H](C)NC)C(=O)N1C[C@@H](O)C[C@H]1Cc1c(-c2[nH]c3cc(F)ccc3c2C[C@@H]2C[C@H](O)CN2C(=O)[C@H](CC)NC(=O)[C@H](C)NC)[nH]c2cc(F)ccc12 [Birinapant],-89.6,
N#CC(c1ccnc(OCc2ccc(CN3CCOCC3)cc2)n1)c1nc2ccccc2s1 (centres undefined) + CC[C@H](NC(=O)[C@H](C)NC)C(=O)N1C[C@@H](O)C[C@H]1Cc1c(-c2[nH]c3cc(F)ccc3c2C[C@@H]2C[C@H](O)CN2C(=O)[C@H](CC)NC(=O)[C@H](C)NC)[nH]c2cc(F)ccc12 [Birinapant],104,
Nc1nccc(-c2ccc3noc(-c4ccc(Cl)cc4)c3c2)n1 [Pim 1 Inhibitor 2] + CC[C@H](NC(=O)[C@H](C)NC)C(=O)N1C[C@@H](O)C[C@H]1Cc1c(-c2[nH]c3cc(F)ccc3c2C[C@@H]2C[C@H](O)CN2C(=O)[C@H](CC)NC(=O)[C@H](C)NC)[nH]c2cc(F)ccc12 [Birinapant],12.2,
Cc1[nH]c(/C=C2\C(=O)Nc3ccccc32)c(C)c1CCC(=O)O [Orantinib] + CC[C@H](NC(=O)[C@H](C)NC)C(=O)N1C[C@@H](O)C[C@H]1Cc1c(-c2[nH]c3cc(F)ccc3c2C[C@@H]2C[C@H](O)CN2C(=O)[C@H](CC)NC(=O)[C@H](C)NC)[nH]c2cc(F)ccc12 [Birinapant],23.6,
NC(=O)c1ccc(N(C(N)=O)c2c(F)cccc2F)nc1-c1ccc(F)cc1F + CC[C@H](NC(=O)[C@H](C)NC)C(=O)N1C[C@@H](O)C[C@H]1Cc1c(-c2[nH]c3cc(F)ccc3c2C[C@@H]2C[C@H](O)CN2C(=O)[C@H](CC)NC(=O)[C@H](C)NC)[nH]c2cc(F)ccc12 [Birinapant],69.1,
COC(=O)N[C@H](C(=O)N[C@@H](Cc1ccccc1)[C@@H](O)CN(Cc1ccc(-c2ccccn2)cc1)NC(=O)[C@@H](NC(=O)OC)C(C)(C)C)C(C)(C)C [Atazanavir sulfate] + CC[C@H](NC(=O)[C@H](C)NC)C(=O)N1C[C@@H](O)C[C@H]1Cc1c(-c2[nH]c3cc(F)ccc3c2C[C@@H]2C[C@H](O)CN2C(=O)[C@H](CC)NC(=O)[C@H](C)NC)[nH]c2cc(F)ccc12 [Birinapant],154,
CN(C)c1ccc(C(=C2C=CC(=[N+](C)C)C=C2)c2ccc(N(C)C)cc2)cc1 [Methylrosaniline chloride] + CC[C@H](NC(=O)[C@H](C)NC)C(=O)N1C[C@@H](O)C[C@H]1Cc1c(-c2[nH]c3cc(F)ccc3c2C[C@@H]2C[C@H](O)CN2C(=O)[C@H](CC)NC(=O)[C@H](C)NC)[nH]c2cc(F)ccc12 [Birinapant],-147,
COc1ccc(C(=O)CC2(O)C(=O)Nc3c(Cl)ccc(Cl)c32)cc1 (centres undefined) + CC[C@H](NC(=O)[C@H](C)NC)C(=O)N1C[C@@H](O)C[C@H]1Cc1c(-c2[nH]c3cc(F)ccc3c2C[C@@H]2C[C@H](O)CN2C(=O)[C@H](CC)NC(=O)[C@H](C)NC)[nH]c2cc(F)ccc12 [Birinapant],27,
Cc1ccc(C(=O)N(CCCN)[C@@H](c2nc3cc(Cl)ccc3c(=O)n2Cc2ccccc2)C(C)C)cc1 [Ispinesib] + CC[C@H](NC(=O)[C@H](C)NC)C(=O)N1C[C@@H](O)C[C@H]1Cc1c(-c2[nH]c3cc(F)ccc3c2C[C@@H]2C[C@H](O)CN2C(=O)[C@H](CC)NC(=O)[C@H](C)NC)[nH]c2cc(F)ccc12 [Birinapant],-86.8,
C[Se]CC[C@H](N)C(=O)O [L-selenomethionine] + CC[C@H](NC(=O)[C@H](C)NC)C(=O)N1C[C@@H](O)C[C@H]1Cc1c(-c2[nH]c3cc(F)ccc3c2C[C@@H]2C[C@H](O)CN2C(=O)[C@H](CC)NC(=O)[C@H](C)NC)[nH]c2cc(F)ccc12 [Birinapant],115,
Cc1cccc(Nc2nc(-c3ccncc3)cs2)c1 + CC[C@H](NC(=O)[C@H](C)NC)C(=O)N1C[C@@H](O)C[C@H]1Cc1c(-c2[nH]c3cc(F)ccc3c2C[C@@H]2C[C@H](O)CN2C(=O)[C@H](CC)NC(=O)[C@H](C)NC)[nH]c2cc(F)ccc12 [Birinapant],69.4,
COc1cc(F)c(C(C)C)cc1-c1ccc(C(F)(F)F)cc1CN1C(=O)O[C@H](c2cc(C(F)(F)F)cc(C(F)(F)F)c2)[C@@H]1C [Anacetrapib] + CC[C@H](NC(=O)[C@H](C)NC)C(=O)N1C[C@@H](O)C[C@H]1Cc1c(-c2[nH]c3cc(F)ccc3c2C[C@@H]2C[C@H](O)CN2C(=O)[C@H](CC)NC(=O)[C@H](C)NC)[nH]c2cc(F)ccc12 [Birinapant],-71.8,
CCS(=O)(=O)N1CC(CC#N)(n2cc(-c3ncnc4[nH]ccc34)cn2)C1 [Baricitinib] + CC[C@H](NC(=O)[C@H](C)NC)C(=O)N1C[C@@H](O)C[C@H]1Cc1c(-c2[nH]c3cc(F)ccc3c2C[C@@H]2C[C@H](O)CN2C(=O)[C@H](CC)NC(=O)[C@H](C)NC)[nH]c2cc(F)ccc12 [Birinapant],48.3,
C=CCNc1c(O)cc2c(O)c1C[C@@H](C)C[C@H](OC)[C@H](O)[C@@H](C)/C=C(\C)[C@H](OC(N)=O)[C@@H](OC)/C=C\C=C(/C)C(=O)N2 [Retaspimycin] + CC[C@H](NC(=O)[C@H](C)NC)C(=O)N1C[C@@H](O)C[C@H]1Cc1c(-c2[nH]c3cc(F)ccc3c2C[C@@H]2C[C@H](O)CN2C(=O)[C@H](CC)NC(=O)[C@H](C)NC)[nH]c2cc(F)ccc12 [Birinapant],-10.7,
COc1ccc(C2=N[C@@H](c3ccc(Cl)cc3)[C@@H](c3ccc(Cl)cc3)N2C(=O)N2CCNC(=O)C2)c(OC(C)C)c1 [Nutlin-3] + CC[C@H](NC(=O)[C@H](C)NC)C(=O)N1C[C@@H](O)C[C@H]1Cc1c(-c2[nH]c3cc(F)ccc3c2C[C@@H]2C[C@H](O)CN2C(=O)[C@H](CC)NC(=O)[C@H](C)NC)[nH]c2cc(F)ccc12 [Birinapant],264,
Cn1cnc(N)c2ncnc1-2 [3-Methyladenine] + CC[C@H](NC(=O)[C@H](C)NC)C(=O)N1C[C@@H](O)C[C@H]1Cc1c(-c2[nH]c3cc(F)ccc3c2C[C@@H]2C[C@H](O)CN2C(=O)[C@H](CC)NC(=O)[C@H](C)NC)[nH]c2cc(F)ccc12 [Birinapant],238,
COc1ccc(C(C)=O)c(O)c1 [Paeonol] + CC[C@H](NC(=O)[C@H](C)NC)C(=O)N1C[C@@H](O)C[C@H]1Cc1c(-c2[nH]c3cc(F)ccc3c2C[C@@H]2C[C@H](O)CN2C(=O)[C@H](CC)NC(=O)[C@H](C)NC)[nH]c2cc(F)ccc12 [Birinapant],176,
CC(=O)O/N=C1/C(=C2/C(=O)Nc3cc(Br)ccc32)Nc2ccccc21 [6-Bromoindirubin-3'-acetoxime] + CC[C@H](NC(=O)[C@H](C)NC)C(=O)N1C[C@@H](O)C[C@H]1Cc1c(-c2[nH]c3cc(F)ccc3c2C[C@@H]2C[C@H](O)CN2C(=O)[C@H](CC)NC(=O)[C@H](C)NC)[nH]c2cc(F)ccc12 [Birinapant],131,
